# According to the supplement of paper PMC10037445:
# Whole data set: some 2,900 compounds, median “NF-kB SEAP reporter activity, fold change vs agonist alone” near 0.99, cut for the highest 2% near 2.6. The list comes from a sample in which the highest values are over-represented; it also holds similar structures and randomly drawn compounds.
# Legend:
# RAW-Dual [1] = assay: NF-kB SEAP reporter activity, fold change vs agonist alone; cytotoxicity flag (confluency mask): not cytotoxic; higher = enhanced NF-kB activity
# Procedure, shortened: (§1)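 RAW-Dual macrophages were seeded in DMEM at 50,000 cells/well in 384-well plates, given 50 nL of library stock by pin tool, and given a PRR agonist 1 h later. Plates were held at 37 °C, 5% CO2 for 20 hours, after which supernatant was read for IRF by QuantiLuc luminescence and for NF-κB by QuantiBlue absorbance at 620 nm. Reporter activity is expressed as fold change over wells that received agonist alone. A well was called cytotoxic when IncuCyte confluency fell below 70% of agonist controls in both mask sets.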
# RAW-Dual [2] = assay: NF-kB SEAP reporter activity, fold change vs agonist alone; higher = enhanced NF-kB activity; details: library stock concentration (final ~1000-fold dilution): 10 mM
# Procedure, shortened: as §1
# RAW-Dual [3] = assay: NF-kB SEAP reporter activity, fold change vs agonist alone; cytotoxicity flag (confluency mask): cytotoxic (confluency <70% of control); higher = enhanced NF-kB activity
# Procedure, shortened: as §1
# [4] = agonist: ODN 1826 (TLR9) 0.5 ug/mL
# [5] = agonist: Pam2CSK4 (TLR2/6) 0.1 ug/mL
# [6] = agonist: Pam3CSK4 (TLR2/1) 0.1 ug/mL
# [7] = cytotoxicity flag (confluency mask): not cytotoxic, agonist: Imiquimod (TLR7) […]
# [8] = cytotoxicity flag (confluency mask): not cytotoxic, agonist: MPLA (TLR4) […]
# [9] = cytotoxicity flag (confluency mask): cytotoxic (confluency <70% of control), agonist: Imiquimod (TLR7) […]
# [10] = cytotoxicity flag (confluency mask): cytotoxic (confluency <70% of control), agonist: MPLA (TLR4) […]
smiles,measurement,setting,value
Cc1c[nH]c(-c2cnc(NCCNc3ccc(C#N)cn3)nc2-c2ccc(Cl)cc2Cl)n1 (library stock concentration (final ~1000-fold dilution): 10 mM),NF-kB SEAP reporter activity,RAW-Dual [1]; agonist: LPS (TLR4) 0.1 ug/mL,3.08
same,NF-kB SEAP reporter activity,RAW-Dual [1]; [4],2.65
same,NF-kB SEAP reporter activity,RAW-Dual [1]; [5],2.12
same,NF-kB SEAP reporter activity,RAW-Dual [1]; [6],2.9
Cc1c[nH]c(-c2cnc(NCCNc3ccc(C#N)cn3)nc2-c2ccc(Cl)cc2Cl)n1.Cl,NF-kB SEAP reporter activity,RAW-Dual [2]; [7],2.27
same,NF-kB SEAP reporter activity,RAW-Dual [2]; [8],2.2
Cc1c[nH]c(-c2cnc(NCCNc3ccc(C#N)cn3)nc2-c2ccc(Cl)cc2Cl)n1,NF-kB SEAP reporter activity,RAW-Dual [2]; [7],2.12
same,NF-kB SEAP reporter activity,RAW-Dual [2]; [8],2.19
Cc1c[nH]c(-c2cnc(NCCNc3ccc(C#N)cn3)nc2-c2ccc(Cl)cc2Cl)n1.Cl (library stock concentration (final ~1000-fold dilution): 10 mM),NF-kB SEAP reporter activity,RAW-Dual [1]; agonist: LPS (TLR4) 0.1 ug/mL,2.97
same,NF-kB SEAP reporter activity,RAW-Dual [1]; [4],2.78
same,NF-kB SEAP reporter activity,RAW-Dual [1]; [5],1.84
same,NF-kB SEAP reporter activity,RAW-Dual [1]; [6],3.48
CCOC(=O)Nc1ccc(NCc2ccc(F)cc2)nc1N.O=C(O)/C=C/C(=O)O (library stock concentration (final ~1000-fold dilution): 10 mM),NF-kB SEAP reporter activity,RAW-Dual [1]; agonist: LPS (TLR4) 0.1 ug/mL,1.03
same,NF-kB SEAP reporter activity,RAW-Dual [1]; [4],1.1
same,NF-kB SEAP reporter activity,RAW-Dual [1]; [5],0.993
same,NF-kB SEAP reporter activity,RAW-Dual [1]; [6],1.01
CCOC(=O)Nc1ccc(NCc2ccc(F)cc2)nc1N.O=C(O)/C=C/C(=O)O,NF-kB SEAP reporter activity,RAW-Dual [2]; [7],0.871
same,NF-kB SEAP reporter activity,RAW-Dual [2]; [8],1.23
CC(C)CN(CC(O)C(Cc1ccccc1)NC(=O)OC1COC2OCCC12)S(=O)(=O)c1ccc(N)cc1.CCO (stereo unspecified),NF-kB SEAP reporter activity,RAW-Dual [2]; [7],1.42
same,NF-kB SEAP reporter activity,RAW-Dual [2]; [8],1.49
CC(C)CN(CC(O)C(Cc1ccccc1)NC(=O)OC1COC2OCCC12)S(=O)(=O)c1ccc(N)cc1.CCO (stereo unspecified) (library stock concentration (final ~1000-fold dilution): 10 mM),NF-kB SEAP reporter activity,RAW-Dual [1]; agonist: LPS (TLR4) 0.1 ug/mL,1.78
same,NF-kB SEAP reporter activity,RAW-Dual [1]; [4],1.57
same,NF-kB SEAP reporter activity,RAW-Dual [1]; [5],1.42
same,NF-kB SEAP reporter activity,RAW-Dual [1]; [6],1.43
COc1ccc(Cn2c3ncnc4c(ncn4Cc4ccc(OC)cc4)c-3nc2=O)cc1 (library stock concentration (final ~1000-fold dilution): 10 mM),NF-kB SEAP reporter activity,RAW-Dual [1]; agonist: LPS (TLR4) 0.1 ug/mL,1.73
same,NF-kB SEAP reporter activity,RAW-Dual [1]; [4],1.45
same,NF-kB SEAP reporter activity,RAW-Dual [1]; [5],0.409
same,NF-kB SEAP reporter activity,RAW-Dual [1]; [6],0.8
COc1ccc(Cn2c3ncnc4c(ncn4Cc4ccc(OC)cc4)c-3nc2=O)cc1,NF-kB SEAP reporter activity,RAW-Dual [2]; [7],1.43
same,NF-kB SEAP reporter activity,RAW-Dual [2]; [8],2.08
CC(=O)c1ccc2c(c1)c1cc(C(C)=O)ccc1n2CCNC(C)C,NF-kB SEAP reporter activity,RAW-Dual [2]; [9],0.147
same,NF-kB SEAP reporter activity,RAW-Dual [2]; [10],0.242
CC(=O)c1ccc2c(c1)c1cc(C(C)=O)ccc1n2CCNC(C)C (library stock concentration (final ~1000-fold dilution): 10 mM),NF-kB SEAP reporter activity,RAW-Dual [3]; agonist: LPS (TLR4) 0.1 ug/mL,0.301
same,NF-kB SEAP reporter activity,RAW-Dual [3]; [4],0.193
same,NF-kB SEAP reporter activity,RAW-Dual [3]; [5],0.0764
same,NF-kB SEAP reporter activity,RAW-Dual [3]; [6],0.183
NC(=O)c1cccc(-c2cc(Nc3ccc(OC(F)(F)F)cc3)ncn2)c1 (library stock concentration (final ~1000-fold dilution): 10 mM),NF-kB SEAP reporter activity,RAW-Dual [1]; agonist: LPS (TLR4) 0.1 ug/mL,1.21
same,NF-kB SEAP reporter activity,RAW-Dual [1]; [4],0.672
same,NF-kB SEAP reporter activity,RAW-Dual [1]; [5],0.944
same,NF-kB SEAP reporter activity,RAW-Dual [1]; [6],0.869
COc1ccccc1-c1cc(Nc2cccc(CS(N)(=O)=O)c2)ncn1 (library stock concentration (final ~1000-fold dilution): 10 mM),NF-kB SEAP reporter activity,RAW-Dual [1]; agonist: LPS (TLR4) 0.1 ug/mL,2.67
same,NF-kB SEAP reporter activity,RAW-Dual [1]; [4],2.18
same,NF-kB SEAP reporter activity,RAW-Dual [1]; [5],0.783
same,NF-kB SEAP reporter activity,RAW-Dual [1]; [6],1.55
NC(=O)c1cccc(-c2cc(Nc3ccc(OC(F)(F)F)cc3)ncn2)c1,NF-kB SEAP reporter activity,RAW-Dual [2]; [7],1.24
same,NF-kB SEAP reporter activity,RAW-Dual [2]; [8],1.11
COc1ccccc1-c1cc(Nc2cccc(CS(N)(=O)=O)c2)ncn1,NF-kB SEAP reporter activity,RAW-Dual [2]; [7],1.45
same,NF-kB SEAP reporter activity,RAW-Dual [2]; [8],2.59
COc1cc(F)ccc1-c1ncnc(Nc2cccc(CS(C)(=N)=O)c2)n1 (stereo unspecified) (library stock concentration (final ~1000-fold dilution): 10 mM),NF-kB SEAP reporter activity,RAW-Dual [3]; agonist: LPS (TLR4) 0.1 ug/mL,0.786
same,NF-kB SEAP reporter activity,RAW-Dual [3]; [4],1.4
same,NF-kB SEAP reporter activity,RAW-Dual [3]; [5],0.277
same,NF-kB SEAP reporter activity,RAW-Dual [3]; [6],0.421
COc1cc(F)ccc1-c1ncnc(Nc2cccc(CS(C)(=N)=O)c2)n1 (stereo unspecified),NF-kB SEAP reporter activity,RAW-Dual [2]; [9],1.26
same,NF-kB SEAP reporter activity,RAW-Dual [2]; [10],1.31
CCOc1cc(=O)[nH]cc1-c1ccc(CC(=O)Nc2cc(C(C)(C)C(F)(F)F)on2)c(F)c1 (library stock concentration (final ~1000-fold dilution): 10 mM),NF-kB SEAP reporter activity,RAW-Dual [1]; agonist: LPS (TLR4) 0.1 ug/mL,0.538
same,NF-kB SEAP reporter activity,RAW-Dual [1]; [4],0.276
same,NF-kB SEAP reporter activity,RAW-Dual [1]; [5],0.163
same,NF-kB SEAP reporter activity,RAW-Dual [1]; [6],0.188
CCOc1cc(=O)[nH]cc1-c1ccc(CC(=O)Nc2cc(C(C)(C)C(F)(F)F)on2)c(F)c1,NF-kB SEAP reporter activity,RAW-Dual [2]; [7],0.281
same,NF-kB SEAP reporter activity,RAW-Dual [2]; [8],0.545
CC(C)=CCCC(C)(OC1OC(CO)C(O)C(O)C1O)C1CCC2(C)C1C(O)CC1C3(C)CCC(OC4OC(CO)C(O)C(O)C4OC4OC(CO)C(O)C(O)C4O)C(C)(C)C3CCC12C (stereo unspecified) (library stock concentration (final ~1000-fold dilution): 10 mM),NF-kB SEAP reporter activity,RAW-Dual [1]; agonist: LPS (TLR4) 0.1 ug/mL,0.838
same,NF-kB SEAP reporter activity,RAW-Dual [1]; [4],1.11
same,NF-kB SEAP reporter activity,RAW-Dual [1]; [5],0.899
same,NF-kB SEAP reporter activity,RAW-Dual [1]; [6],1.02
CC(C)=CCCC(C)(OC1OC(CO)C(O)C(O)C1O)C1CCC2(C)C1C(O)CC1C3(C)CCC(OC4OC(CO)C(O)C(O)C4OC4OC(CO)C(O)C(O)C4O)C(C)(C)C3CCC12C (stereo unspecified),NF-kB SEAP reporter activity,RAW-Dual [2]; [7],1.01
same,NF-kB SEAP reporter activity,RAW-Dual [2]; [8],1.02
CCCC(Nc1nc(-c2ccc(NC(=O)NCC)c(OC)c2)ncc1C)c1cccnc1 (stereo unspecified),NF-kB SEAP reporter activity,RAW-Dual [2]; [7],2.63
same,NF-kB SEAP reporter activity,RAW-Dual [2]; [8],2.57
CCCC(Nc1nc(-c2ccc(NC(=O)NCC)c(OC)c2)ncc1C)c1cccnc1 (stereo unspecified) (library stock concentration (final ~1000-fold dilution): 10 mM),NF-kB SEAP reporter activity,RAW-Dual [1]; agonist: LPS (TLR4) 0.1 ug/mL,5.93
same,NF-kB SEAP reporter activity,RAW-Dual [1]; [4],3.66
same,NF-kB SEAP reporter activity,RAW-Dual [1]; [5],2.2
same,NF-kB SEAP reporter activity,RAW-Dual [1]; [6],2.92
O=C(/C=C/c1ccc(O)c(O)c1/C=C/c1ccc(O)c(O)c1)OC(Cc1ccc(O)c(O)c1)C(=O)O (stereo unspecified),NF-kB SEAP reporter activity,RAW-Dual [2]; [7],0.405
same,NF-kB SEAP reporter activity,RAW-Dual [2]; [8],0.891
O=C(/C=C/c1ccc(O)c(O)c1/C=C/c1ccc(O)c(O)c1)OC(Cc1ccc(O)c(O)c1)C(=O)O (stereo unspecified) (library stock concentration (final ~1000-fold dilution): 10 mM),NF-kB SEAP reporter activity,RAW-Dual [1]; agonist: LPS (TLR4) 0.1 ug/mL,1.09
same,NF-kB SEAP reporter activity,RAW-Dual [1]; [4],0.836
same,NF-kB SEAP reporter activity,RAW-Dual [1]; [5],0.837
same,NF-kB SEAP reporter activity,RAW-Dual [1]; [6],0.289
CCn1c2ccccc2c2cc(-n3nncc3-c3ccccc3)ccc21 (library stock concentration (final ~1000-fold dilution): 10 mM),NF-kB SEAP reporter activity,RAW-Dual [1]; agonist: LPS (TLR4) 0.1 ug/mL,3.15
same,NF-kB SEAP reporter activity,RAW-Dual [1]; [4],1.82
same,NF-kB SEAP reporter activity,RAW-Dual [1]; [5],1.81
same,NF-kB SEAP reporter activity,RAW-Dual [1]; [6],2.79
CCn1c2ccccc2c2cc(CNCc3ccccc3OC)ccc21.Cl (library stock concentration (final ~1000-fold dilution): 10 mM),NF-kB SEAP reporter activity,RAW-Dual [3]; agonist: LPS (TLR4) 0.1 ug/mL,1.06
same,NF-kB SEAP reporter activity,RAW-Dual [3]; [4],0.394
same,NF-kB SEAP reporter activity,RAW-Dual [3]; [5],0.659
same,NF-kB SEAP reporter activity,RAW-Dual [3]; [6],0.641
CCn1c2ccccc2c2cc(CNCc3ccccc3OC)ccc21.Cl,NF-kB SEAP reporter activity,RAW-Dual [2]; [9],1.22
same,NF-kB SEAP reporter activity,RAW-Dual [2]; [10],1.37
CCn1c2ccccc2c2cc(-n3nncc3-c3ccccc3)ccc21,NF-kB SEAP reporter activity,RAW-Dual [2]; [7],1.66
same,NF-kB SEAP reporter activity,RAW-Dual [2]; [8],2.14
CC(=O)N1CCN(c2ccc(NC(=O)Cc3cnc(-c4ccnc(F)c4)c(C)c3)nc2)CC1,NF-kB SEAP reporter activity,RAW-Dual [2]; [7],0.874
same,NF-kB SEAP reporter activity,RAW-Dual [2]; [8],1
CC(=O)N1CCN(c2ccc(NC(=O)Cc3cnc(-c4ccnc(F)c4)c(C)c3)nc2)CC1 (library stock concentration (final ~1000-fold dilution): 10 mM),NF-kB SEAP reporter activity,RAW-Dual [1]; agonist: LPS (TLR4) 0.1 ug/mL,0.956
same,NF-kB SEAP reporter activity,RAW-Dual [1]; [4],0.965
same,NF-kB SEAP reporter activity,RAW-Dual [1]; [5],0.991
same,NF-kB SEAP reporter activity,RAW-Dual [1]; [6],1.03
